# Sampled rows, rich in hits. Any-hit rate of the full collection: about 12%.
# CHX counter: counter-screen hit for Shiga toxin inhibitors, cycloheximide; cell reporter, cycloheximide protein synthesis inhibition counterscreen; max response, %; hit rate 12% among 300,000; in the data active = max response mostly above about 13%, no sharp cut-off; inactive = mostly below about 14%; note: read at 38.3 µM for the half of the compounds with a filed dose; 0% is about no effect
# Shiga toxin inh: Shiga toxin inhibition. Vero cells, Shiga toxin protein synthesis inhibition reporter. inhibition, % at 38.7 µM. hit rate 9.2% among 290,000. AID 2315; in the data active = inhibition mostly above about 28%, no sharp cut-off; inactive = mostly below about 43%; note: 0% is about no effect
# Marburg entry inh: blocks Marburg virus binding to or entry into cells | AID 540276 | Potency, µM (top dose mostly 37.8 µM), inactives show at the highest dose activity change, negative = inhibition, actives largely listed as inhibitors | Marburg virus pseudotyped entry inhibition, cell reporter | hit rate 1.8% among 300,000; calls by dose curve; tested in HEK293 cells; note: potency is the fitted concentration of half-maximal effect; % is set by controls: 0 for no effect and ±100 for the full control effect
# Lassa entry inh: inhibitors of Lassa virus binding or cell entry | Lassa virus pseudotype entry inhibition, cell reporter | Potency, µM (top dose mostly 37.9 µM), without a hit: at the highest dose activity change, negative = inhibition, most hits filed as inhibitors | hit rate 1.2% among 300,000 | AID 540256; calls by dose curve; tested in HEK293 cells; note: potency is the fitted concentration of half-maximal effect; % is set by controls: 0 for no effect and ±100 for the full control effect; nearly all actives have a fitted effect of over 50% in size
# An asterisk follows results filed as active; ? = inconclusive; nt = no result given; [ ] = remark or other dose.
SMILES,CHX counter,Shiga toxin inh,Marburg entry inh,Lassa entry inh
O=[N+]([O-])c1cccc(-c2csc(Nc3ccccc3)n2)c1,68.1*,90.6*,?,?
O=C(NCCc1ccccc1)c1cc(-c2ccc(Cl)cc2)on1,nt,nt,-3.4%[46.1 µM],1.1%[46.1 µM]
O=C(c1cnc(-c2ccc(Cl)cc2)s1)c1ccc(Cl)cc1Cl,-1.6,-7.1,-2.7%,?
O=C(CSc1nccn1-c1ncc(C(F)(F)F)cc1Cl)c1ccc(Br)cc1,30.6*,102.3,?,?
Clc1cc(Cl)c2nc(N3CCCC3)sc2c1,nt,nt,8.9%,16.8%
Cc1ccc(NC(=O)CN2CCC(NC(=O)Cc3ccccc3)CC2)c(C)c1,-3.7,-17.1,23.2%,2.2%
Cc1ccccc1CSc1nc2cccnc2n1Cc1ccc(C(=O)NCCc2cccs2)cc1,nt,nt,nt,-3.0%[46.1 µM]
Cc1cccc2nc(CSc3nnc4ccccn34)cn12,36.5*,58.8*,13.0%,?
Clc1ccc(-c2nnc(C3CC3)o2)cc1,27.0,45.5,-5.0%,13.4%
CN1CCN(c2ccc(C=O)cc2)CC1,9.3,-3.7,-0.4%[46.1 µM],2.8%
Cc1c(NC(=O)COC(=O)CCc2c[nH]c3ccccc23)c(=O)n(-c2ccccc2)n1C,-1.8,0.7,16.9%,18.2%
O=C1CCCN1c1ccc(S(=O)(=O)NCCc2ccc(Cl)cc2)cc1,0.7,-11.8,1.1%,-0.3%
O=C(N1CCOCC1)N1CCN(S(=O)(=O)c2cccc([N+](=O)[O-])c2)CC1,1.2,23.6,nt,nt
O=C(Cc1ccc(F)cc1)Nc1cccc(-c2cn3c(n2)SCC3)c1,13.6,39.4,6.8%,-14.5%
COc1cc2c(cc1CC=C(C)C)C(=O)C[C@@H](c1ccc(O)cc1)O2,-7.6,-1.5,nt,nt
COc1ccc(C(CNC(=O)Cc2ccccc2Cl)N2CCCCC2)cc1 (stereo not given),1.6,-6.7,3.98µM*,-11.3%[46.1 µM]
O=C(Nc1sc2c(c1C(=O)Nc1cccc(Cl)c1)CCCC2)c1cccs1,-5.6,-5.2,nt,4.0%[46.1 µM]
COc1ccc(CC(=O)O/N=C(\N)c2ccc(C)cc2)cc1,46.7*,117.8*,29.2%,-1.1%
COCCn1c(C)cc(C(=O)COC(=O)c2n[nH]c3ccccc23)c1C,11.4*,30.6,?,?
C/C(=N\NC(=O)c1ccco1)c1cccc2ccccc12,8.4,15.6,-6.2%[46.1 µM],13.4%
O=c1[nH]c2ccccc2n1CCCN1CCCCC1,-1.5,-7.1,?,3.1%
O=C(NCc1ccco1)/C(=C/c1ccc(Cl)cc1)NC(=O)c1ccco1,-2.3,-16.0,14.6%[46.1 µM],-17.8%[46.1 µM]
COc1cccc(OCCOc2ccccc2[N+](=O)[O-])c1,nt,nt,-0.6%,-4.1%
COc1ccc(-c2cc3ccc(OC(C)C(=O)O)cc3oc2=O)cc1 (stereo not given),13.0*,29.5,nt,nt
O=C(CNC(=O)c1ccccc1)N/N=C/C=C/c1ccccc1,-1.5,-6.3,nt,nt
SMILES,CHX counter,Shiga toxin inh,Marburg entry inh,Lassa entry inh
Cc1cccc(OCCSc2nc3ccc(NC(=O)COc4ccccc4)cc3s2)c1,nt,nt,-2.1%[46.1 µM],2.2%[46.1 µM]
CCN(CCCNC(=O)c1cc2c(=O)[nH]c3ccc(C)cc3c2s1)Cc1ccccc1,nt,nt,11.2µM*,?
O=C(c1ccc(F)cc1)n1nc(-c2ccccc2)nc1NCc1ccco1,nt,nt,?,6.1%[46.1 µM]
S=C(N=Nc1ccccc1)NNc1ccccc1,53.8*,121.7*,20.1%,?
COc1ccccc1C(=O)Nc1cccc(NC(=O)c2cccs2)c1,6.5,nt,nt,nt
O=C(OCC(=O)c1c[nH]c2ccccc12)C1=COCCO1,37.5*,74.4*,15.2%,-0.1%
CSc1nnc(-c2ccc(F)cc2)o1,15.1,14.1,-2.1%,7.7%
CCCNC(=O)[C@H]1N2C(=O)c3c(ccc(OC)c3OC)C2SC1(C)C (stereo not given in full),-2.2,-7.2,-5.4%,6.2%
Cc1ccnc(NC(=O)Nc2ccc3c(c2)N(C)C(=O)CS3)c1,82.8*,155.8*,?,?
CCc1ccccc1NS(=O)(=O)c1cc2c3c(c1)CCN3C(=O)CC2,nt,nt,-8.4%,16.4%
CCc1ccc2[nH]c3nc(SCCN4CCOCC4)nnc3c2c1,20.9*,17.4*,nt,nt
Cc1cc(C)nc(SC/C=C/c2ccccc2)n1,23.2*,nt,nt,nt
CCN(CC(=O)Nc1cc(Cl)ccc1C)C(=O)CCS(=O)(=O)c1ccc(Cl)cc1,-0.7,-2.6,?,-2.9%
COc1ccc(NC(=O)N2CCCC(CCC(=O)N(C)CCc3ccccn3)C2)cc1 (stereo not given),29.6*,90.5*,-0.6%,4.3%
CCN(CC)CC(O)COc1ccccc1C(=O)CCc1ccccc1 (stereo not given),-5.2,-21.3,?,0.4%
Oc1cccc(N2Cc3ccccc3C2)c1,11.1,30.6*,nt,nt
COc1ccc(N(CC(=O)NCCc2ccccc2)C(=O)c2csnn2)cc1OC,-9.2,-3.2,?,-0.2%[46.1 µM]
CNC1=CN(O)C(c2ccccc2)=c2cc(Cl)ccc2=N1,-0.4,4.0,nt,nt
O=C(NCCCN1CCCC1=O)c1csc2ccccc12,11.9*,16.7,4.8%,5.2%
CC1CC1C(=O)Nc1ccc(-c2ccccc2)cc1 (stereo not given),44.8*,82.6*,-2.1%,?
O=C(N/N=C\c1ccc(OC(=O)c2ccco2)cc1)c1ccc(Cl)cc1,-1.7,-8.1,nt,nt
Cc1ccc(C(=O)Nc2ccc(N3CCOCC3)nc2)cc1,20.1*,75.4*,3.2%,14.0%
O=C(CSc1nccn1-c1ccccc1)NO,14.8,-12.0,nt,nt
Cc1onc(-c2ccccc2)c1-c1ccnn1S(=O)(=O)c1ccc(Cl)cc1,44.1*,88.3*,10.7%[14.2 µM],-11.4%
COc1ccc(/C=N/N2CCN(c3ccccc3OC)CC2)cc1Br,29.8*,nt,nt,nt
SMILES,CHX counter,Shiga toxin inh,Marburg entry inh,Lassa entry inh
COC(=O)CCCNC(=O)c1ccc2nc(Cc3ccc(OC)cc3)oc2c1,13.8*,60.4,nt,nt
COC(=O)c1ccc(NC(=O)CN2C(=O)CSC2=O)cc1,15.5*,17.2,?,4.8%
Clc1ccc(-c2cc(CN3CCOCC3)no2)cc1,54.4*,117.8*,?,-10.4%[46.1 µM]
O=[N+]([O-])c1ccc(C(O)CNC(=S)Nc2ccccc2)cc1 (stereo not given),1.6,-9.3,?,-30.0%
Cc1nc2ccc(NC(=O)c3ccc([N+](=O)[O-])cc3[N+](=O)[O-])cc2s1,13.1,27.1,-0.1%,?
Cc1ccc(OCC(=O)O/N=C(\N)c2cccnc2)cc1,22.8*,67.9*,20.7%[46.1 µM],8.1%
O=C(Cn1cc(C(F)(F)F)ccc1=O)NCCc1ccc(Cl)cc1Cl,-1.1,-6.2,1.6%,11.3%
O=C(CSc1nc2ccccc2o1)Nc1nncs1,11.1,12.6,-14.4%,-12.8%
Cc1nc2cc(C(=O)O)ccc2n1C1CCCCC1,1.3,1.1,13.2%,1.4%
COCC1CCCCN1C(=O)c1cccc(OC2CCN(S(C)(=O)=O)CC2)c1 (stereo not given),15.6*,16.1,nt,nt
CCn1c(/C=C/c2c[nH]c3ccccc23)nc2ccccc2c1=O,40.9*,50.2*,18.9%[46.1 µM],nt
COc1ccc(/C=N/N2CCN(c3ccccc3OC)CC2)cc1OC,16.5*,35.8,10.8%,-0.3%
COC(=O)C[C@]1(C(=O)OC)CN(C#N)N(c2ccc(Cl)cc2)C12c1ccccc1-c1ccccc12,-7.7,-11.2,?,3.16µM*
